Bioassay records: PubChem, National Center for Advancing Translational Sciences (NCATS)
Only some compounds are listed: those with a hit (about 9.3% of all), similar ones and a draw of the others.
FMDV inh: High Throughput Screening for Foot and Mouth Disease Virus Antivirals. FMDV antiviral cell-based qHTS. Potency, µM (titrated, usually from 57.9 µM), inactives show top-dose activity change, negative = inhibition, actives largely listed as inhibitors. hit rate 1.2% among 410,000; calls by dose curve; tested in HEK293T cells; further: read-out not given here; potency means the concentration at half of the fitted maximal effect; nearly all actives have a fitted effect of over 45% in size
Sm TGR inh: qHTS Assay for the Inhibitors of Schistosoma Mansoni Peroxiredoxins; hit rate 3% among 360,000; Schistosoma mansoni thioredoxin glutathione reductase (TGR), Q962Y6; Potency, µM (top dose mostly 114 µM), for the others: at the highest dose activity change, negative = inhibition, hits mostly inhibitors; purified TGR, DTNB reduction, TNB absorbance 405 nm; further: potency means the concentration at half of the fitted maximal effect; nearly all actives have a fitted effect of over 60% in size
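Kinetic colorimetric format: TGR-catalysed, NADPH-driven DTNB reduction monitored via TNB absorbance. Enzyme dispensed at 20 nM; compound exposure 15 min at room temperature before reaction start.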
HCV inhibitor: qHTS Assay for Inhibitors of Hepatitis C Virus (HCV) | hit rate 3.4% among 340,000 | Potency, µM (titrated, usually from 41.8 µM), for the others: at the top dose activity change, negative = inhibition, actives largely listed as inhibitors | Huh7.5.1 HCVcc-Cre infection, luciferase reporter, 44 h | AID 651820, 2012; further: potency means the concentration at half of the fitted maximal effect
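Luciferase read-out (15 sec integration) after a 15 min room-temperature substrate step quantifies HCVcc-Cre infection. Cells, 1,000 per well, had compound added 4 h post-plating, then virus at ~0.5 moi, and were cultured 44 h.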
Vaccinia mCherry: qHTS for Stage-Specific Inhibitors of Vaccinia Orthopoxvirus: mCherry Reporter Primary qHTS. Vaccinia virus mCherry reporter infection, fluorescence. Potency, µM (series often up to 36.5 µM), without a hit: at the highest dose activity change, negative = inhibition, actives largely listed as inhibitors. hit rate 0.63% among 310,000; calls by dose curve; tested in A549 cells; further: potency means the concentration at half of the fitted maximal effect; nearly all actives have a fitted effect of over 35% in size
HCMV inh: qHTS Assay for inhibitors of the human cytomegalovirus (HCMV); HFF cells, HCMV-luciferase reporter, 72 h; hits give low values; activity change, negative = inhibition, % at 57.5 µM; hit rate 4.5% among 410,000; in the data active means activity change below about -60%; inconclusive means no clear call, values can overlap the other calls; inactive means above about -39%
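Screen run at 2 compound doses on HFFs infected with reporter HCMV, MOI 1 PFU/cell. Luciferase activity from cell lysates at 72 h post infection gave inhibition relative to buffer-only and Salinomycin wells.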
VACV Venus inh: qHTS for Stage-Specific Inhibitors of Vaccinia Orthopoxvirus: Venus Reporter Primary qHTS; Vaccinia virus Venus reporter expression, fluorescence; Potency, µM (doses to about 36.5 µM), for inactives: at the highest dose activity change, negative = inhibition, usual class: inhibitors; hit rate 0.46% among 330,000; calls by dose curve; tested in A549 cells; further: potency means the concentration at half of the fitted maximal effect; nearly all actives have a fitted effect of over 30% in size
Numbers without * were called inactive; i = inactive; ? = inconclusive; nt = no result given; [ ] = dose if it differs, or a comment. Unless noted, the call rests on the fitted dose curve; in most records, active means well fitted curve in the direction sought with a large enough effect; inconclusive means small, poorly fitted or top-dose-only effect, or another doubt; inactive means no such curve, though single readings can be large; an effect the other way counts as inactive or inconclusive. On the % scale 0 is the no-effect control and ±100 the full control effect.

SMILES	FMDV inh	Sm TGR inh	HCV inhibitor	Vaccinia mCherry	HCMV inh	VACV Venus inh
O=C1CC(SCc2nc3ccccc3[nH]2)C(=O)N1c1ccc(Cl)cc1 (configuration not stated)	-16%	25µM*	11%	-12%	-19	3%
COc1cc(CNC(C)(C)C)cc(Br)c1OCc1cccs1	0%	1%	20µM*	i	?	-19%
COc1ccc(NC(C)=[N+](C)CCNS(=O)(=O)c2ccc(Cl)cc2)cc1Cl	-6%	4%	-16%	nt	44	nt
CCN(CC)CCN(C(=O)c1ccc2c(c1)CCCC2)c1nc2ccc(F)cc2s1	-19%	-11%	?	-3%	0	-15%
CCCCCn1c(=O)c(C(=O)Nc2cnccn2)c(O)c2ccccc21	-22%	nt	8.9µM*	-7%	?	5%
C=CCNc1nc(NCc2ccccc2)c(C#N)c2c1CN(C)CC2	?	-2%	18µM*	?	-30	-17%
COc1ccccc1NC1=C(N2CCCCC2)C(=O)c2ccccc2C1=O	10µM*	?	?	?	nt	10µM*
CC1CCN(S(=O)(=O)c2ccc(NC(=O)CN3CCCC(C)C3)cc2)CC1 (configuration not stated)	1%	-3%	-21%	-14%	-12	-24%
CCCn1c(N)c(N(CCOC)C(=O)c2ccc(S(=O)(=O)N3CCOCC3)cc2)c(=O)[nH]c1=O	-5%	nt	11%	-10%	-17	-4%
CCN(CC(=O)Nc1ccccc1C(F)(F)F)C(=O)C1CSC2(C)CCC(=O)N12 (configuration not stated)	20%	-12%	19%	-8%	1	1%
CC(C)(C)c1cc(CN2CCCCC2)cc(C(C)(C)C)c1O	nt	45µM*	13%	nt	30	nt
COc1ccc2nc(/C=N/NC(=O)[C@H](CCSC)NC(=O)OC(C)(C)C)ccc2c1	-19%	-8%	-23%	i	65	-25%
Cc1cccc(N2CCN(C(=O)c3c(C)oc4ncnc(N5CCCCC5)c34)CC2)c1C	-20%	-9%	nt	i	-11	-2%
CC1CCCN(c2ccc(C(=O)NCc3cccs3)cn2)C1 (configuration not stated)	nt	-1%	?	-5%	-2	-26%
COc1ccc(OC)c(C2CC(=O)N3CN(c4ccccc4)CSC3=C2C#N)c1 (configuration not stated)	-17%	10µM*	3%	i	-2	-4%
O=C(/C=C/Sc1ccccc1)c1ccc(Cl)cc1	nt	32µM*	-59%	-14%	-76*	-4%
Cc1ccc(N=C2NC(=O)CS2)c(C)c1	0%	-6%	23%	nt	-10	-17%
Cc1nc2ccccc2c(C)c1C(=O)c1ccccc1	-28%	-7%	?	-6%	?	-6%
Cn1cccc/c1=N\c1cccc[n+]1C	-21%	-6%	3.5µM*	nt	-74*	nt
CCc1ccc(NC(=O)CSc2nc3c(c(=O)[nH]2)CN(Cc2ccc4c(c2)OCO4)CC3)cc1	-4%	0%	nt	-11%	-4	3%
CCC(=O)Nc1cccc(C(=O)/C=C/c2cccs2)c1	11%	nt	?	-15%	-62*	-27%
COc1ccc(S(=O)(=O)n2nc(OC(=O)c3ccco3)cc2N)cc1	11%	22µM*	12%	-14%	58	-13%
COc1ccc(NC(C)=O)cc1S(=O)(=O)NCc1ccc2c(c1)OCO2	0%	nt	nt	-15%	-88*	-9%
Cc1oc(-c2ccccc2Cl)nc1CN1CCCN(C(=O)c2ccco2)CC1	-10%	-14%	-13%	-27%	-31	-4%
Cc1nc(/N=C(\N)NC(=O)c2ccccc2)nc2ccccc12	40%	-18%	?	i	41	-4%
SMILES	FMDV inh	Sm TGR inh	HCV inhibitor	Vaccinia mCherry	HCMV inh	VACV Venus inh
O=C(O)CCc1ccc(-c2ccc(Br)cc2)n1NC(=O)c1ccc([N+](=O)[O-])cc1	-11%	45µM*	6%	nt	?	nt
C[n+]1c(-c2ccccc2)cc(CCCCc2cc(-c3ccccc3)[n+](C)c(-c3ccccc3)c2)cc1-c1ccccc1	?	-31%	?	1%	-98*	3%
COc1ccc(CC(=O)N2CCN(c3ccccc3F)CC2)cc1OC	-22%	1%	11µM*	-3%	-33	-11%
CCOc1cc2c(cc1OCC)C(c1ccc(F)cc1)NCC2 (configuration not stated)	-11%	nt	9%	nt	-1	nt
Cc1nnc(-c2cccc(Br)c2)c2cn(-c3ccc(Br)cc3)nc12	?	0%	11µM*	-7%	-73*	?
Cc1ccc(C)c(NC(=O)C2(C)CC3c4ccccc4C2c2ccccc23)c1 (configuration not stated)	-1%	6%	7%	-4%	-105*	-1%
Cc1ccc(S(=O)(=O)N2CCCC(C(=O)NCC3CCCO3)C2)cc1 (configuration not stated)	-17%	2%	11%	12%	34	1%
Cc1ccccc1CC1(CO)CCCN(Cc2ccc(C#CC(C)(C)O)cc2)C1 (configuration not stated)	15%	7%[57.1 µM]	-30%	-16%	-27	-15%
COCCn1c(-c2ccc(C#N)cc2)nc2c1c(=O)[nH]c(=O)n2Cc1ccccc1	-13%	-5%	14%	i	-34	-8%
COc1ccc(Cl)cc1C(=O)O/N=C(\N)c1ccccn1	35%	-17%	?	nt	143	nt
C/C(=N\Nc1nc2ccccc2[nH]1)c1ccccn1	nt	-10%	nt	nt	-98*	nt
Cc1nc(N2CCN(C(=O)c3ccco3)CC2)c2c3c(sc2n1)CCCC3	nt	45µM*	2.8µM*	?	-25	-22%
Cc1ccn2c(Nc3ccccc3C)c(-c3ccc(N4CCOCC4)cc3)nc2c1	2%	26%	nt	-15%	-31	-15%
CNC(=O)Oc1cccc(-c2cn3cc(Cl)ccc3n2)c1	-90%	2%	?	-21%	?	-16%
O=C(c1ccccc1)c1nc[nH]c1C(=O)Nc1ccccc1	4%	0%	10%	nt	-65*	-13%
COc1ccc(/C=C2\Oc3cc(OCC(N)=O)ccc3C2=O)cc1OC	-15%	-3%	3%	nt	26	nt
O=C(NC(NC(=S)Nc1ccccc1)C(Cl)(Cl)Cl)c1cccc(Cl)c1 (configuration not stated)	nt	-32%	11µM*	?	-78*	?
CCn1c(C(=O)OC)cc2c1ccn2-c1ccc(F)cc1	-60%	0%	4.5µM*	-11%	70	-6%
CCc1nc(Nc2ccccc2)c2oc3ccccc3c2n1	?	-19%	?	nt	-7	nt
COc1ccc(/C=C2\SC(=O)N(CCCC(=O)Nc3cc(Cl)ccc3C(=O)O)C2=O)cc1	0.28µM*	nt	-6%	i	-93*	-2%
CCOC(=O)C(C(=O)OCC)C1OC(=O)c2cc3c(cc21)C(=O)OC3C(C(=O)OCC)C(=O)OCC (configuration not stated)	?	?	11%	-2%	-12	-3%
CCCCn1c(SCc2nnc(-c3ccccc3)o2)nc2c1c(=O)n(C)c(=O)n2C	0%	7%	nt	-14%	-66*	-9%
